# Screens deposited in PubChem by The Scripps Research Institute Molecular Screening Center.
# M4 PAM – CHRM4 positive allosteric modulation. CHO-K1 hM4/Gqi5, Fluo-8 calcium fluorescence, ACh EC20; 0% = ACh EC20, 100% = maximal ACh. 360,000 compounds, 0.4% hits. P08173. activation, % at 3 µM. AID 624126;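 active = activation above its plate's cutoff, the mean activation of sample wells plus 3 SD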
# Target sequence (P08173 whole entry, looked up): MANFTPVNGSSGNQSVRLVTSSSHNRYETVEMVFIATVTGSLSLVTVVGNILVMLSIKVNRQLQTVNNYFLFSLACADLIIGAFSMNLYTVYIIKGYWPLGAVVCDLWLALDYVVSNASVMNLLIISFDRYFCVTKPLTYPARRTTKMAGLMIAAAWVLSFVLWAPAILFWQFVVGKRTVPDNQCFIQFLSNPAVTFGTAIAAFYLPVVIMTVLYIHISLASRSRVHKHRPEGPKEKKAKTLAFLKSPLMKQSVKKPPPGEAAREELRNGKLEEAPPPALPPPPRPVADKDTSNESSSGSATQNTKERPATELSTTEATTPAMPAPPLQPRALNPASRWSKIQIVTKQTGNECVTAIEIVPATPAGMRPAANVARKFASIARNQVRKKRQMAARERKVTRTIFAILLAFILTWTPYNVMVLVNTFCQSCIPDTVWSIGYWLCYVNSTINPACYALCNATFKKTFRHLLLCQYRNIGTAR
# CHO-K1 Ca PAM – nonselective activator or artifact in parental CHO-K1 calcium assay; ATP EC20, Fluo-8 calcium fluorescence; 0% at ATP EC20, 100% at ATP max; activation, % at 3 µM; 360,000 compounds, 0.02% hits; AID 602247;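 active = activation above the run cutoff, the mean activation of all test compounds plus 3 SD, cut at about 40% in these data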;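 also: peak over basal fluorescence ratio in a 140 s read after ATP addition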
# CHO-K1 Ca ag – nonselective activator or artifact in parental CHO-K1 cells; Fluo-8 calcium fluorescence; scaled to maximal ATP response, vehicle zero; activation, % at 3 µM; 360,000 compounds, 0.48% hits; AID 602248; in the data active = activation above about 15%;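 also: untransfected CHO-K1 host cells lacking M1 receptor as counterscreen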
# CHO-K1 Ca antag – M1 antagonist counterscreen hit in parental CHO-K1 cells; ATP-induced calcium, Fluo-8 fluorescence; inhibition, % at 3 µM; 360,000 compounds, 0.6% hits;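 active = inhibition above a per-plate cutoff, the plate's mean sample inhibition plus 3 SD, cut at about 24% in these data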;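 also: 0% = DMSO plus EC80 ATP and 100% = DMSO alone without ATP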
# CHRM4 antagonist – CHRM4 antagonism in calcium assay. P08173. CHO-hM4 cells, ACh EC80, Fluo-8 calcium fluorescence. inhibition, % at 3 µM. 360,000 compounds, 0.73% hits;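 active = inhibition above its plate's cutoff, the mean inhibition of sample wells plus 3 SD, cut at about 27% in these data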;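 also: 0% = acetylcholine EC80 with DMSO and 100% = DMSO without agonist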
# CHRM4 agonist – agonists of human muscarinic M4 receptor (CHRM4). P08173. CHO-K1 hM4/Gqi5, Fluo-8 calcium fluorescence; vehicle 0%, full acetylcholine response 100%. activation, % at 3 µM. 360,000 compounds, 0.14% hits;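 active = activation above the run mean over all test wells plus 3 SD, cut at about 32% in these data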;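 also: peak over basal fluorescence ratio per well then scaled between controls; 0% = DMSO wells and 100% = acetylcholine at EC100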
# An asterisk follows results filed as active. Most compounds without a hit are left out; they make up all but 2% or so of the library.
SMILES,M4 PAM,CHO-K1 Ca PAM,CHO-K1 Ca ag,CHO-K1 Ca antag,CHRM4 antagonist,CHRM4 agonist
S=C(NCc1ccc(Cl)cc1)NC1CCN(Cc2ccccc2)CC1,-20,20,9,-1,27*,45*
O=C(Nc1cccc2ccccc12)NC1CCCCC1O (centres undefined),5,2,1,-15,-2,1
CCOC(=O)c1c(NC(=O)CN2CCN(S(=O)(=O)c3cc(Cl)ccc3Cl)CC2)sc(C(=O)N(C)C)c1C,-13,0,1,-12,41*,8
O=C(Nc1cccs1)Nc1nnc([C@@H]2C[C@H](O)[C@@H](CO)O2)s1,3,0,1,0,-2,1
CCOC(=O)C1=CCN(S(=O)(=O)c2ccc(C)cc2)C1c1cccc(Br)c1 (centres undefined),-8,-9,0,29*,-11,-2
CCN1CCN(CCCNC(=O)C2CCCN(c3nnc(-n4cccc4)s3)C2)CC1 (centres undefined),27*,13,0,-11,-10,0
O=C(NC(=S)NCCO)c1cn(-c2ccccc2)nc1-c1ccccc1,1,-9,1,2,1,3
O=C(CSc1n[nH]c(=O)n1C1CC1)Nc1cc(Cl)ccc1Oc1ccccc1,-16,4,8,25*,47*,22
Cc1ccc(NC(=O)COC(=O)c2ccc([N+](=O)[O-])o2)cc1S(=O)(=O)N1CCCCCC1,1,-4,2,-4,-6,3
N#CC(c1ccccc1)C(CC(=NO)c1ccccc1)c1ccccc1 (centres undefined),-5,20,2,-12,12,4
COc1ccc(/C=C/C2=CC(C)(C)NC(=S)N2)cc1OC,1,-15,0,26*,-3,1
CNC(=O)c1cc(Oc2ccc(NC(=O)Nc3ccc(Cl)c(C(F)(F)F)c3)cc2)ccn1,-15,-8,12,18,32*,21
COc1cccc(C2C(C(N)=O)=C(C)Nc3nc(CCCO)nn32)c1OC (centres undefined),9,17,0,-6,-6,2
CC1CCCC(NC(=O)c2cccc(S(=O)(=O)N3CCOCC3)c2)C1C (centres undefined),16*,-11,0,7,-19,1
C=CCNc1nc2c(c(=O)n(C)c(=O)n2C)n1CC,2,-9,1,31*,-4,0
Cc1nc(N)sc1C(=O)N/N=C/c1ccccc1[N+](=O)[O-],22*,10,0,-7,-11,3
COc1ccc(C2=NOC(C(=O)N3CCOCC3)C2)cc1OC (centres undefined),12,25,1,-12,-14,0
COC(=O)c1ccc(N2C(=O)C3CC=CC(C)C3C2=O)cc1 (centres undefined),0,-4,0,7,3,0
O=C(Nc1nccs1)Oc1ccccc1,28*,9,0,-1,-14,1
CCOC(=O)C1(C)CCCCN1C(=O)c1ccnc(Cl)c1 (centres undefined),-5,-9,0,-16,8,2
CC(C)OC(=O)CSc1nnc(CNc2ccc(Cl)cc2)n1Cc1ccccc1,-11,-8,4,36*,16,11
Cc1ccc(C)c(OCC(=O)Nc2cc(C)on2)c1,3,25,1,-5,-12,1
NC(=O)c1ncn([C@@H]2O[C@H](CNCc3cc(Cl)ccc3OCc3ccc(Cl)cc3)[C@@H](O)[C@H]2O)n1,4,6,0,6,-5,0
NC(=O)c1ccsc1NC(=O)COC(=O)CCc1ccccc1,-11,-4,16*,6,6,27
Cc1cc(=S)cc(C)n1CCCO,12,-4,0,29*,12,0
SMILES,M4 PAM,CHO-K1 Ca PAM,CHO-K1 Ca ag,CHO-K1 Ca antag,CHRM4 antagonist,CHRM4 agonist
Nc1cccnc1-n1nc(C(F)(F)F)cc1C(F)(F)F,1,5,2,-9,-9,7
Cc1ccc2cc(CN(Cc3ccc4c(c3)OCO4)Cc3nnnn3Cc3ccco3)c(=O)[nH]c2c1C,23*,19,1,-8,-3,3
CCOc1ccc(S(=O)(=O)n2c([N+](=O)[O-])cnc2C)c(C)c1C,-2,27,1,-12,1,0
COc1ccc(CC2(CO)CCN(C(C)Cc3ccc(Cl)cc3)CC2)cc1 (centres undefined),-20,-6,4,-9,13,5
Cc1ccc(C(=O)NC2CC3CCCC(C2)N3C(=S)NCc2ccco2)cc1 (centres undefined),21*,11,0,-15,-14,1
O=C(NC1CCCN(Cc2ccc(Cl)cc2)C1)c1cccc(N2CCCC2=O)c1 (centres undefined),2,0,0,-6,-5,2
CC(C)CN(CC(C)C)C(=O)Nc1cccc([N+](=O)[O-])c1,6,0,15*,-11,5,0
CCc1nc(CN2CCCC(C(=O)c3ccc4c5c(cccc35)CC4)C2)c(C)[nH]1 (centres undefined),-7,-9,0,25*,5,1
Cc1cccc(NC(=O)c2ccc([N+](=O)[O-])s2)c1C,-5,16,1,3,1,0
CC1(C)NC(=O)N(CC(=O)N2CCN(c3ccc([N+](=O)[O-])cc3)CC2)C1=O,6,-12,1,-19,-7,3
O=c1c2cc(F)ccc2sn1-c1ccccc1,-5,10,19*,-9,14,30
COc1ccc(C(=O)NCCn2ccc3ccccc32)c(OC)c1,-2,41*,2,-35,26,5
Cn1nccc1NC(=O)Nc1ccc(Cl)cc1,4,1,2,-4,3,4
COc1cc(/C=C2\SC(=S)N(Nc3ccccc3)C2=O)ccc1O,-22,8,27*,24*,27*,45*
OC[C@@H]1CN(Cc2ccccc2)C[C@H](n2cnc3c(NC4CC4)ncnc32)O1,4,2,0,-3,-5,1
Cn1cnc([N+](=O)[O-])c1S(=O)(=O)Oc1ccc(Cl)cc1,-9,-22,1,18,28*,3
CCOC(=O)c1c2n(c3c(NCc4ccccc4)ncnc13)CCCC2,-4,-8,0,24*,0,1
CC(=NNc1nc2ccccc2s1)c1ccncn1,-2,13,9,20,58*,23
O=C1c2ccccc2C(=O)N1CN(C(=O)COc1ccccc1)c1ccccc1,-3,16,3,-31,-12,6
O=C(NC1CCCC1)C(c1ccsc1)N(C(=O)Cc1cccs1)c1ccc(F)cc1 (centres undefined),4,5,0,-14,-7,1
